Experimental data reported in the supplement of paper PMC10849652.
Of roughly 7,900 targets only a part is listed; those with a hit were picked by preference. About 0.6% of all pairs of compound and target were hits.

How the values were obtained:
Test in all cases: log2 fold change, soluble protein after heating vs DMSO (PISA); higher = thermal stabilisation; K562 cells, 10 uM, 30 min; active = over 0.2 and 3.5 SD of the protein, either way, in both replicates (recomputed)
erlotinib = compound: C#Cc1cccc(Nc2ncnc3cc(OCCOC)c(OCCOC)cc23)c1 [erlotinib]
Outline: (§1)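 Aliquots of K562 cells (2×10^6 cells/mL) treated with 10 μM compound for 30 min were heated for 3 min over 48°C-58°C. After pooling and extraction in PBS with 0.5% NP-40 at 4°C, soluble protein from a 21,000xg, 90 min spin was quantified by TMTpro 16plex LC-MS/MS with channel sums equalised. Thermal stability is expressed against control samples, from duplicates, as a log2 fold change.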

[1] = compound: C/C(=N\NC(=O)C1=CC(=CC=C1)S(=O)(=O)N2CCOCC2)/C3=C(C=CC(=C3)Cl)O
Outline: as §1

[2] = compound: C1=CC(=C(C=C1Cl)C2=NC3=NC=CN=C3C(=N2)NC4=CC=NC=C4)F
Outline: as §1

[3] = compound: C1=CC(=CC=C1C2=NC3=C(N2)C=C(C=C3)C(=O)N)OC4=CC=C(C=C4)Cl
Outline: as §1

[4] = compound: C1=CC2=C(C=CC(=C2)/C=C\3/C(=O)NC(=NCC4=CC=CS4)S3)N=C1
Outline: as §1

[5] = compound: C1=CC2=NC=CN=C2C=C1/C=C/3\C(=O)NC(=O)S3
Outline: as §1

[6] = compound: C1=CC=C(C=C1)C2=NC(=C(N2)C3=CC=NC=C3)C4=CC(=C(C=C4)Cl)O
Outline: as §1

[7] = compound: C1=CC=C2C(=C1)C3=NNC4=CC=CC(=C43)C2=O
Outline: as §1

[8] = compound: C1CCN(C1)C(=O)NC2=CC=CC(=C2)NC3=NC=C(C(=N3)NCCC4=CN=CN4)Br
Outline: as §1

[9] = compound: C1CN(CCC1(CC2=CC=C(C=C2)Cl)N)C3=NC=NC4=C3C=CN4
Outline: as §1

Measured: log2 fold change

TRMT10A (UniProt Q8TBZ6)
inactive: erlotinib -0.01 | [1] 0.044 | [2] 0.004 | [3] 0.031 | [4] 0.037 | [5] 0.02 | [6] -0.015 | [8] 0.038 | [9] -0.045
active: [7] 0.271

UQCR10 (UniProt Q9UDW1)
inactive: erlotinib -0.026 | [1] 0.056 | [2] 0.069 | [3] -0.023 | [4] 0.034 | [5] 0.014 | [6] 0.046 | [7] -0.003 | [8] 0.006 | [9] 0

UBE2J1 (UniProt Q9Y385)
UniProt Q9Y385, sequence (Q9Y385 whole entry, looked up): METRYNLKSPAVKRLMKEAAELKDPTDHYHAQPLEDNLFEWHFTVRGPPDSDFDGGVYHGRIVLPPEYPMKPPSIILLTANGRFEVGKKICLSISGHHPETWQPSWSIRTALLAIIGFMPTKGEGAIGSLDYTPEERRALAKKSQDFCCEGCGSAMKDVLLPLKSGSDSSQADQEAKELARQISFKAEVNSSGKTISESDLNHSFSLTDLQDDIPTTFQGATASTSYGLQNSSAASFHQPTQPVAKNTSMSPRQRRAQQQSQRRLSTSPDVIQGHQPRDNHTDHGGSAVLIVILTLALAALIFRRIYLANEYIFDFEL
inactive: erlotinib 0.053 | [1] 0.063 | [2] -0.033 | [3] 0.045 | [4] 0.148 | [5] 0.054 | [6] 0.043 | [7] 0.036 | [8] -0.097 | [9] 0.012

WDHD1 (UniProt O75717)
inactive: erlotinib 0.007 | [1] 0.173 | [2] 0.093 | [3] -0.002 | [4] 0.026 | [5] 0.038 | [6] -0.02 | [7] -0.028 | [8] -0.031 | [9] -0.013

UCHL5 (UniProt Q9Y5K5)
inactive: erlotinib -0.018 | [1] 0.094 | [2] 0.005 | [3] -0.024 | [4] 0.036 | [5] 0.008 | [6] 0.02 | [7] 0.03 | [8] -0.001 | [9] -0.01

VPS28 (UniProt Q9UK41)
UniProt Q9UK41, sequence (Q9UK41 whole entry, looked up): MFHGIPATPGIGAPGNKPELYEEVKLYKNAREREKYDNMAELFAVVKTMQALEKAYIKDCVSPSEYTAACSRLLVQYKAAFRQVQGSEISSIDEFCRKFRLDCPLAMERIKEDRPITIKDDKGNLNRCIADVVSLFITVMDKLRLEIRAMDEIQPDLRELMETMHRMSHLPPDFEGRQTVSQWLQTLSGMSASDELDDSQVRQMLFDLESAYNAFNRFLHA
inactive: erlotinib -0.072 | [1] 0.031 | [2] 0.27 | [3] -0.011 | [4] 0.009 | [5] 0.023 | [6] 0.009 | [7] 0.001 | [8] -0.091 | [9] -0.043

TMEM173 (UniProt Q86WV6)
UniProt Q86WV6, sequence (Q86WV6 whole entry, looked up): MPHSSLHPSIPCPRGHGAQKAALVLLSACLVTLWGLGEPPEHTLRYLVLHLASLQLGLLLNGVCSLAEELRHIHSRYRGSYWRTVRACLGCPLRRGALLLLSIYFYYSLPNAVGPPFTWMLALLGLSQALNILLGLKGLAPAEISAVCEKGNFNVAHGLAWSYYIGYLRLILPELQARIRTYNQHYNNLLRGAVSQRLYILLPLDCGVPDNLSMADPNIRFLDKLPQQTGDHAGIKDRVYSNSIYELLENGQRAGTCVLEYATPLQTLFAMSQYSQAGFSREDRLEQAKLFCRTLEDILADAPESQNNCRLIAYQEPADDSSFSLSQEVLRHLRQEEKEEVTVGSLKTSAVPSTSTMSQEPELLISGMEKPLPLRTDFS
inactive: erlotinib 0.028 | [1] 0.018 | [2] -0.012 | [3] -0.078 | [4] 0.068 | [5] 0.019 | [6] -0.044 | [7] -0.032 | [8] 0.02 | [9] -0.05

TMEM9 (UniProt Q9P0T7)
UniProt Q9P0T7, sequence (Q9P0T7 whole entry, looked up): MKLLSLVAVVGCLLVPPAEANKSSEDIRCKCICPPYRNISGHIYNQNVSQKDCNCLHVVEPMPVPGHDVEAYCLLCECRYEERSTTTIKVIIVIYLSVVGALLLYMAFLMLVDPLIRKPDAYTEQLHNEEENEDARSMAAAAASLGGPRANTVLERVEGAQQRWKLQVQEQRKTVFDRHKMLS
inactive: erlotinib 0.014 | [1] 0.008 | [2] 0.254 | [3] -0.021 | [4] -0.034 | [5] -0.117 | [6] 0.037 | [7] -0.004 | [8] -0.053 | [9] -0.025

UBR2 (UniProt Q8IWV8)
inactive: erlotinib 0.019 | [1] 0.067 | [2] -0.108 | [3] 0.051 | [4] 0.045 | [5] 0.046 | [6] -0.08 | [7] -0.189 | [8] 0.016 | [9] 0.018

UBE3D (UniProt Q7Z6J8)
UniProt Q7Z6J8, sequence (Q7Z6J8 whole entry, looked up): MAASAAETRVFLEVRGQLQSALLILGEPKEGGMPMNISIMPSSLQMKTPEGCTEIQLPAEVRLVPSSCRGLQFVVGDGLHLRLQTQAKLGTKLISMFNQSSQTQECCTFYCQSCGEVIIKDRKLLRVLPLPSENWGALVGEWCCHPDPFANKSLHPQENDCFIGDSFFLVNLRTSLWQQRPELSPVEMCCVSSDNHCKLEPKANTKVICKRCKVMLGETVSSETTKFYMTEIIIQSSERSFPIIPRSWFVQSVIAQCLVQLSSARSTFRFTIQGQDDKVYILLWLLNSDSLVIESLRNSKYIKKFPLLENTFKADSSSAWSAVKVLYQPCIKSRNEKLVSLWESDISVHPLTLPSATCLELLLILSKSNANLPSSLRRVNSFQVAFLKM
inactive: erlotinib -0.014 | [1] -0.018 | [2] 0.033 | [3] 0.022 | [4] 0.003 | [5] -0.076 | [6] 0.013 | [7] -0.006 | [8] -0.114 | [9] 0.079

UGDH (UniProt O60701)
inactive: erlotinib 0.004 | [1] 0.134 | [2] 0.128 | [3] 0.023 | [4] 0.046 | [5] -0.174 | [6] 0.017 | [7] 0.043 | [8] -0.063 | [9] 0.009

VPS53 isoform 4 (UniProt Q5VIR6)
UniProt Q5VIR6, sequence (Q5VIR6 whole entry, looked up): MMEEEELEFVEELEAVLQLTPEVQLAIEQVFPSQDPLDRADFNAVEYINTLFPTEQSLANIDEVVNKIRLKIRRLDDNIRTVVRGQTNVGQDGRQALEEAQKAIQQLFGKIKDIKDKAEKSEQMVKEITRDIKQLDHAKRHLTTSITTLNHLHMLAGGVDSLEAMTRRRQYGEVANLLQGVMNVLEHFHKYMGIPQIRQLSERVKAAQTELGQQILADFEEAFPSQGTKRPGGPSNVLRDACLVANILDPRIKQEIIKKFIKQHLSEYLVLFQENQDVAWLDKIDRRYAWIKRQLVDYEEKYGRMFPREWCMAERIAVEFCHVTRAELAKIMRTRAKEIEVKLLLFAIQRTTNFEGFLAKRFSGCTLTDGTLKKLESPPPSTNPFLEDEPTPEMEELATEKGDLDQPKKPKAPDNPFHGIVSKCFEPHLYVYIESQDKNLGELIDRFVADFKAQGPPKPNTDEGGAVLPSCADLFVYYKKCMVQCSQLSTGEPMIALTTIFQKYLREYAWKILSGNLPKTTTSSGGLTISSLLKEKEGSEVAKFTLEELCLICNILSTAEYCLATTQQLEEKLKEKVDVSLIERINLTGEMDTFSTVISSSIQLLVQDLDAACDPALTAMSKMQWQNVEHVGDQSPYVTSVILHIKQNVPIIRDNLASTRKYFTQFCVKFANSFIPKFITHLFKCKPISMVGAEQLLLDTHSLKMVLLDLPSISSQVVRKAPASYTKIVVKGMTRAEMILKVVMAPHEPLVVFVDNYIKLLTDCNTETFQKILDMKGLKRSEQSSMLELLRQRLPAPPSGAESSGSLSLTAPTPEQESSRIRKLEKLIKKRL
inactive: erlotinib 0.06 | [1] 0.094 | [2] 0.003 | [3] -0.04 | [4] 0.107 | [5] 0.048 | [6] -0.083 | [7] 0.022 | [8] -0.021 | [9] -0.004

TRIP10 isoform 2 (UniProt Q15642)
inactive: erlotinib -0.116 | [1] -0.002 | [2] 0.112 | [3] 0.094 | [4] -0.069 | [5] 0.055 | [6] 0.326 | [7] 0.055 | [8] -0.089 | [9] 0.014

UBE2Q1 (UniProt Q7Z7E8)
inactive: erlotinib 0.058 | [1] 0.006 | [2] 0.059 | [3] 0.017 | [4] 0.019 | [5] 0.061 | [6] 0.014 | [7] 0.026 | [8] -0.016 | [9] -0.037

XPO1 (UniProt O14980)
UniProt O14980, sequence (O14980 whole entry, looked up): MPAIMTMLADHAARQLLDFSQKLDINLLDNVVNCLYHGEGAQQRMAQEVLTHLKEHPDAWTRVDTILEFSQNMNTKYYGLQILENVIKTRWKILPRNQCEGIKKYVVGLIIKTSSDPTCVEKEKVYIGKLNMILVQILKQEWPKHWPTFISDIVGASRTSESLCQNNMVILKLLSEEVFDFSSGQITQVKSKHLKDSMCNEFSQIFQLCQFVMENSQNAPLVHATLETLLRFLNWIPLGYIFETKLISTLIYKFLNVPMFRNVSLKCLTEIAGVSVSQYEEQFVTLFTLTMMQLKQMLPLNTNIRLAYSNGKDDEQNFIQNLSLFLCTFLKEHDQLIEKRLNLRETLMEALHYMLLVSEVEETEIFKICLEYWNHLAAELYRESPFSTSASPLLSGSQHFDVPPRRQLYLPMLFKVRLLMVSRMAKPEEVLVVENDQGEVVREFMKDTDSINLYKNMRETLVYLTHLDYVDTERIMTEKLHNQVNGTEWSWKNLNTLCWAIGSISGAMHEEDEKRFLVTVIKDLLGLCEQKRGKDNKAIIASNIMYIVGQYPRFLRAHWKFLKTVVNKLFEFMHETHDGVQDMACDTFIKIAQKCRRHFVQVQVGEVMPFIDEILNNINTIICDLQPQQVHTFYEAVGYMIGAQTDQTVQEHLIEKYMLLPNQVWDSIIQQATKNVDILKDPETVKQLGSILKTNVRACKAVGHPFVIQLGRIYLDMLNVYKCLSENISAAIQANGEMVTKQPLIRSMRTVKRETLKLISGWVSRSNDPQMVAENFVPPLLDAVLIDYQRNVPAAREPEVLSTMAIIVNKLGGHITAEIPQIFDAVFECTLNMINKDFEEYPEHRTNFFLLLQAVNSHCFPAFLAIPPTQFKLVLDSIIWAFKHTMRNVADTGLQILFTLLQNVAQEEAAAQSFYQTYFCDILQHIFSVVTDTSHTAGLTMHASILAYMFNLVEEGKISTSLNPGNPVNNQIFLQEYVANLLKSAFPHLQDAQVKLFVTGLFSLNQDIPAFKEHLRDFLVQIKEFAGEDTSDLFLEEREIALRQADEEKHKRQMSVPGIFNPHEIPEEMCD
inactive: erlotinib 0.019 | [1] 0.118 | [2] 0.045 | [3] -0.06 | [4] 0.061 | [5] 0.041 | [6] 0.051 | [7] -0.036 | [8] 0.002 | [9] -0.027

VAMP7 (UniProt P51809)
inactive: erlotinib -0.02 | [1] 0.003 | [2] 0.077 | [3] 0.005 | [4] 0.016 | [5] 0.007 | [6] 0.065 | [7] -0.001 | [8] 0.001 | [9] 0.03

VPS35L (UniProt Q7Z3J2)
inactive: erlotinib 0.011 | [1] -0.004 | [2] -0.072 | [3] 0.025 | [4] 0.044 | [5] 0.059 | [6] 0.014 | [7] 0.012 | [8] -0.047 | [9] 0.071

TOM1L1 (UniProt O75674)
inactive: erlotinib 0.019 | [1] -0.009 | [2] -0.003 | [3] 0.044 | [4] -0.038 | [5] 0.037 | [6] -0.023 | [7] -0.026 | [8] 0.006 | [9] 0.076

WASHC5 (UniProt Q12768)
inactive: erlotinib 0.019 | [1] 0.084 | [2] -0.061 | [3] -0.004 | [4] 0.088 | [5] -0.058 | [6] 0.04 | [7] 0.018 | [8] 0.002 | [9] 0.002

WDR11 (UniProt Q9BZH6)
inactive: erlotinib 0.103 | [1] -0.081 | [2] 0.145 | [3] -0.004 | [4] 0.115 | [5] 0.067 | [6] -0.168 | [7] 0.005 | [8] 0.091 | [9] 0.023

TRAPPC3 (UniProt O43617)
UniProt O43617, sequence (O43617 whole entry, looked up): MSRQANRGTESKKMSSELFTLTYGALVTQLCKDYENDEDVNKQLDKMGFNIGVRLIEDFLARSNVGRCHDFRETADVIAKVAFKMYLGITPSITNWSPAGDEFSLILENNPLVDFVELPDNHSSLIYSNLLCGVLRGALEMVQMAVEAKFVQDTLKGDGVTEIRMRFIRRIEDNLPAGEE
inactive: erlotinib -0.032 | [1] 0.102 | [2] 0.025 | [3] -0.001 | [4] 0.021 | [5] 0.069 | [6] -0.047 | [7] -0.018 | [8] 0.008 | [9] -0.077

VRK2 (UniProt Q86Y07)
inactive: erlotinib 0.004 | [1] 0.014 | [2] -0.021 | [3] -0.026 | [4] -0.065 | [5] 0.011 | [6] -0.02 | [7] 0.118 | [8] 0.013 | [9] 0.072

VPS11 (UniProt Q9H270)
inactive: erlotinib -0.041 | [1] 0.099 | [2] 0.015 | [3] 0.005 | [4] 0.058 | [5] 0.068 | [6] 0.03 | [7] -0.011 | [8] 0.002 | [9] 0.027

UBE2E3 (UniProt Q969T4)
inactive: erlotinib 0.063 | [1] 0.112 | [2] 0.152 | [3] -0.034 | [4] 0.083 | [5] 0.009 | [6] 0.014 | [7] 0.045 | [8] -0.028 | [9] -0.019

TNNC2 (UniProt P02585)
UniProt P02585, sequence (P02585 whole entry, looked up): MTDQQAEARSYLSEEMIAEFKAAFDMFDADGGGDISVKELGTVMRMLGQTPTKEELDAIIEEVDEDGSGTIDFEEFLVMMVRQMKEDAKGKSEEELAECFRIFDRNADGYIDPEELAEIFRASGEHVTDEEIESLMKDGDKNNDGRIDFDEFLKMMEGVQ
inactive: erlotinib 0.035 | [1] -0.007 | [2] -0.004 | [3] 0.018 | [4] 0.047 | [5] 0.026 | [6] -0.058 | [7] -0.026 | [8] 0.101 | [9] -0.449

TMEM208 (UniProt Q9BTX3)
UniProt Q9BTX3, sequence (Q9BTX3 whole entry, looked up): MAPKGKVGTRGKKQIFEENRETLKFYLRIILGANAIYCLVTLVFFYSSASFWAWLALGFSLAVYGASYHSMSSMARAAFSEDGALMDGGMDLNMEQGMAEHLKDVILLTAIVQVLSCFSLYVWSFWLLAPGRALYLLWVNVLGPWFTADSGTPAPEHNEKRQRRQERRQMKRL
inactive: erlotinib -0.021 | [1] 0.032 | [2] 0.101 | [3] 0.046 | [4] 0.13 | [5] 0.011 | [6] -0.054 | [7] -0.098 | [8] -0.002 | [9] 0.033

TSG101 (UniProt Q99816)
UniProt Q99816, sequence (Q99816 whole entry, looked up): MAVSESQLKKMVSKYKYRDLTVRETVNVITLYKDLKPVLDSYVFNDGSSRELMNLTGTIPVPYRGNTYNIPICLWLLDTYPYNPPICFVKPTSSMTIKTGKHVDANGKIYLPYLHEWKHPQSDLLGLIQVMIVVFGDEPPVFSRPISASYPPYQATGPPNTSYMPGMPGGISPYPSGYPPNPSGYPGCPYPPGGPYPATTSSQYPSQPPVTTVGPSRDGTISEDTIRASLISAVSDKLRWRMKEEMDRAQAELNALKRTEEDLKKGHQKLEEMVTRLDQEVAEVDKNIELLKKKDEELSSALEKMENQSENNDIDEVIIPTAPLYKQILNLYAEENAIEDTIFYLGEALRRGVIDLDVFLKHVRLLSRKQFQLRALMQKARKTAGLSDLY
inactive: erlotinib 0.022 | [1] 0.054 | [2] 0.051 | [3] 0.027 | [4] 0.046 | [5] 0.004 | [6] -0.032 | [7] 0 | [8] 0.003 | [9] -0.006

WARS2 (UniProt Q9UGM6)
inactive: erlotinib 0.069 | [1] -0.016 | [2] 0.034 | [3] -0.094 | [4] 0.033 | [5] 0.006 | [6] -0.032 | [7] 0.031 | [8] 0.027 | [9] -0.027

TMEM223 (UniProt A0PJW6)
inactive: erlotinib 0.005 | [1] 0.052 | [2] -0.018 | [3] 0.002 | [4] -0.009 | [5] 0.013 | [6] -0.007 | [7] 0.01 | [8] 0.007 | [9] -0.038

VPS33B (UniProt Q9H267)
UniProt Q9H267, sequence (Q9H267 whole entry, looked up): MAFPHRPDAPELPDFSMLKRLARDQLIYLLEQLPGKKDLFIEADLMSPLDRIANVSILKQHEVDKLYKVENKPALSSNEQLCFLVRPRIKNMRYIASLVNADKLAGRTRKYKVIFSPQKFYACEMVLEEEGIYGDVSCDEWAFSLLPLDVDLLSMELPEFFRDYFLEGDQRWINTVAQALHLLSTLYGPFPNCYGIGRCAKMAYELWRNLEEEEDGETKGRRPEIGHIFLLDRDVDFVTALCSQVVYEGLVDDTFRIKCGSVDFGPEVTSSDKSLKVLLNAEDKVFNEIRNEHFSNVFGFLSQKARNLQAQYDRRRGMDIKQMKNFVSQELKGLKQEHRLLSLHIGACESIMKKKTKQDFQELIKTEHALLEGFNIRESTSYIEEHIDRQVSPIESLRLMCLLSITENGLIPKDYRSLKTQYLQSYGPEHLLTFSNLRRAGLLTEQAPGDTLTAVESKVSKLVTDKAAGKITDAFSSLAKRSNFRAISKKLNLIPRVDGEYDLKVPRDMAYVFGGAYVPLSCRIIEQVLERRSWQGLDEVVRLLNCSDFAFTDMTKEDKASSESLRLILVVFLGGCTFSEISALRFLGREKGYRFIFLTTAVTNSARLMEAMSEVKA
inactive: erlotinib 0.108 | [1] 0.093 | [2] -0.039 | [3] -0.07 | [4] 0.073 | [5] 0.053 | [6] 0.019 | [7] 0.044 | [8] -0.076 | [9] -0.102
